Experimental data: PubChem BioAssay AID596 (National Center for Advancing Translational Sciences (NCATS), 2007)
In all, about 71,000 compounds went through this assay and about 1,400 (2%) were called active. Not shown: some 3% with an inconclusive outcome. Many of the other results were omitted from the sample, so actives are more common in it than they were. A number with no mark means an inactive call. Calls come from the whole dose curve; as a rule, active = well fitted curve in the direction sought with a large enough effect; inconclusive = small, poorly fitted or top-dose-only effect; inactive = no such curve, though single readings can be large or run the other way.

target: Microtubule-associated protein tau (Homo sapiens) (UniProt P10636); assay: qHTS Assay for Tau Filament Binding; details: recombinant tau filaments, thioflavin S fluorescence, 15 h, filaments grown with octadecylsulfate alongside compound; series mostly up to 57.1 µM; activity change, negative = inhibition: at the top concentration;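 note: actives lower thioflavin S fluorescence by blocking filaments or displacing dye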
From the text: NIH Molecular Libraries Screening Centers Network [MLSCN]
NIH Chemical Genomics Center [NCGC]
Assay Provider: Jeffrey A. Kuret, Ohio State University
Tau monomers form filaments in vitro in the presence of anionic detergents or fatty acids. The dye Thioflavine S (ThS) binds to tau filaments and upon binding, increases in fluorescence several fold. Small molecules that displace ThS binding or prevent filament binding are identified by a reduction in ThS fluorescence. This assay used histidine-tagged, recombinant human tau protein containing the products of exons 2, 3, and 10 that was provided by Jeff Kuret, Ohio State University. To form filaments, 1 uM tau was incubated with 30 uM sodium octadecylsulfate (ODS) in reagent buffer (10 uM thioflavine S, 5 mM 1,4-dithioerythreitol (DTT), 100 mM sodium chloride, 10 mM HEPES pH 7.4) for 15 hrs at 37 C.
NCGC Assay Protocol Summary:
Assay Steps. Two uL/well of 2 uM tau in reagent buffer (10 uM thioflavine S, 5 mM DTT, 100 mM sodium chloride, 10 mM HEPES pH 7.4) was dispensed into solid black 1536-well plates. Twenty-three nL compound was transferred to the assay plate after which 2 uL/well of 60 uM ODS in reagent buffer was dispensed for a final assay volume of 4 uL /well. Following 15 hours of incubation at 37 C, fluorescence was detected by an Envision (Perkin Elmer) using 450/8 nm excitation and 510/23 nm emission.
Keywords: NIH Roadmap, MLSCN, MLI, MLSMR, qHTS, NCGC, Alzheimer's disease, Neurofibrillary lesions, tau, tubulin assembly, microtubule stability, cytoskeletal integrity, fibrillization, thioflavin dyes, Amyloidgenic
% is set by controls: 0 for no effect and ±100 for the full control effect; potency is the fitted concentration of half-maximal effect.

Sequence of Microtubule-associated protein tau (Homo sapiens) (P10636 whole entry, looked up): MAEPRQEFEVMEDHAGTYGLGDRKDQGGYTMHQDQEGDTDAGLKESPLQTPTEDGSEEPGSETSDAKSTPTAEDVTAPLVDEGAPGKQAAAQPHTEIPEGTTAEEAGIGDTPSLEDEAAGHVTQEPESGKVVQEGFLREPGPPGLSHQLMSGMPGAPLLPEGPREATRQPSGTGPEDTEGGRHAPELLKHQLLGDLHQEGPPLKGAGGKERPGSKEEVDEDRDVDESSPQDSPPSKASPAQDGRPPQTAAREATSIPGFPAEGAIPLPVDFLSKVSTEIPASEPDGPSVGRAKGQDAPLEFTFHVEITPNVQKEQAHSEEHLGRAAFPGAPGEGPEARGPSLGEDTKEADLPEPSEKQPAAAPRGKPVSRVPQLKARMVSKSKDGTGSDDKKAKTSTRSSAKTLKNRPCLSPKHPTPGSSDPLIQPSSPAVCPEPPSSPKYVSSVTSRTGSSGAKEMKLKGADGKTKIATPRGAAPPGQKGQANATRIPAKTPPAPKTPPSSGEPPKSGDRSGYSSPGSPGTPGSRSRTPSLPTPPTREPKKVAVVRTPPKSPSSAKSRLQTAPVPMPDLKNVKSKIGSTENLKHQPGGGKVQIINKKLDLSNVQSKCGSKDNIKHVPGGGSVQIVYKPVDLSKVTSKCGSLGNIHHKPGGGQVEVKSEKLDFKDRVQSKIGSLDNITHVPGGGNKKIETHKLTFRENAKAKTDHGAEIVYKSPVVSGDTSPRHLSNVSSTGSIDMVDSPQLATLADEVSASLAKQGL

SMILES	activity change, negative = inhibition	Potency
O=C(CSc1nnc(-c2cccnc2)n1Cc1ccco1)c1ccc(Cl)cc1	1.3%	–
COc1ccc(-n2c(=O)c(C)nc3cnc(N4CCOCC4)nc32)cc1	-8.4%	–
CCOC(=O)CSc1nnc(NC(=O)c2cccc(S(=O)(=O)N3CCCCC3)c2)s1	–	inactive
Cc1nn2c3ccccc3nc2n(C)c1=O	-16.6%	–
CCc1ccc(N(CC)c2ncnc3nc[nH]c23)cc1	14.7%	–
COc1ccc(NC(=O)c2ccc(OC)cc2)cc1	8.2%	–
O=C(CSc1nnc(Cc2ccccc2)n1-c1ccccc1)N1CCOCC1	-4%	–
CC1(CCC(=O)OC2CCCCC2)OCCO1	-1.1% [at 11.4 µM]	–
O=C1c2ccccc2-c2ncnc3c(N4CCOCC4)cc(N4CCOCC4)c1c23	–	5.01 µM (active)
Cc1cccc(NC(=O)CSC(N)=O)c1C	3.4%	–
O=C(Nc1ccccc1)Nc1ccccc1C(=O)NCc1ccco1	-4.8%	–
CCC[C@@H]1C[C@@]1(CCC)C(NS(=O)(=O)c1cccc2cccnc12)c1ccc(Cl)cc1 (stereo partly drawn)	-15.3%	–
O=C(O)c1nccnc1C(=O)Nc1ccc(Br)cn1	-1.2%	–
Oc1ccc(O)c2c(O)cccc12	–	5.01 µM (active)
CCN(CC)CCN1C(=O)C(=O)/C(=C(/O)c2ccc(OC)c(OC)c2)C1c1ccccn1 (stereo not drawn)	–	20 µM (active)
CC(=O)OCCC(C)C	-0.1%	–
COc1ccc(-c2n[nH]c(C)c2-c2ccc(OC)c(OC)c2)c(O)c1	1.1%	–
CCCCCC(=O)Nc1ccc2oc(-c3ccncc3)nc2c1	-29.6%	–
CCCCn1c(SCC(=O)NCC2CCCO2)nc2ccc(N3CCOCC3)cc2c1=O (stereo not drawn)	–	15.8 µM (active)
COc1ccc(N)c(C)c1	-6.8%	–
COc1ccc(Cc2nnc(NC(=O)Cc3cccs3)s2)cc1	–	25.1 µM (active)
COC(=O)[C@H]1C[C@@H]1[C@H](NC(=O)Oc1ccc(F)cc1)c1ccccc1	-3.2%	–

SMILES	activity change, negative = inhibition	Potency
N/C(=N\c1nc2ccccc2o1)NC(=O)C(Cc1ccccc1)N1C(=O)c2ccccc2C1=O (stereo not drawn)	–	12.6 µM (active)
Cc1cc2ccccc2n2c(SCC(=O)N3CCN(C(=O)c4ccco4)CC3)nnc12	6%	–
CCOc1ccc(NCCC(=O)c2ccc3c(c2)OCO3)cc1	–	25.1 µM (active)
CC(c1ccccc1)n1c(NCCCn2ccnc2)nc2c1c(=O)[nH]c(=O)n2C (stereo not drawn)	-3.1%	–
CCc1nnc(NC(=O)CSc2nnc(Cc3ccccc3)n2-c2ccc(OC)cc2)s1	-7.8%	–
CC(C)[C@H](CO)Nc1nc(Nc2cc(N)cc(Cl)c2)c2ncn(C(C)C)c2n1	–	31.6 µM (active)
COC(=O)Nc1ncc(CN2C(=O)c3ccccc3C2=O)s1	1.9%	–
CN1CCN(c2ccc(NC(=O)COc3ccc(Cl)cc3Cl)cc2)CC1	3.5%	–
Cc1ccc(Cn2c(C)nc3c(c2=O)c2nc4ccccc4nc2n3Cc2ccco2)cc1	–	25.1 µM (active)
COc1ccc(C(=O)Nc2ccc3c(c2)OCO3)cc1OC	-6%	–
CCS(=O)(=O)N(C)[C@@H]1c2cc(C#N)ccc2OC(C)(C)[C@H]1O	–	39.8 µM (active)
O=Cc1c(Cl)cccc1Cl	4.8%	–
O=C(Cn1cnc2c(nnn2Cc2ccc(F)cc2)c1=O)NCc1ccc2c(c1)OCO2	7.3%	–
Clc1cccc(-c2nc3nc4ccccc4nc3n2Cc2ccco2)c1	–	15.8 µM (active)
CCCCN(C)C(=O)c1ccc2c(c1)N(CC)C(=O)c1ccccc1S2(=O)=O	5.4%	–
CCCC(C(=O)NCc1ccco1)N(C(=O)CNS(=O)(=O)c1ccccc1)C1CCCC1 (stereo not drawn)	-19.1%	–
O=c1c(CCc2ccccc2)nc2cncnc2n1C1CC1	-4.1%	–
Cc1ccccc1NC(=O)c1ccccc1	0.4%	–
N#Cc1ccc(COC(=O)Cn2nnc(-c3ccccc3)n2)cc1	-11.5%	–
Cc1cccn2c(=O)c3cc(C(=O)NCc4ccccn4)n(C)c3nc12	9.9%	–
CNC(=O)C1(C)C=CC2(CCCCC2)N1C(C)=O (stereo not drawn)	-0.4%	–
CC(C)C[C@@H](CC(=O)N[C@@H](CCC(=O)O)CC(=O)O)NC(=O)[C@@H]1CCCC[C@H]1NC(=O)C[C@@H](NC(=O)C[C@H](CO)NC(=O)[C@@H]1CCCC[C@H]1N)C(C)C	-3.3%	–

SMILES	activity change, negative = inhibition	Potency
Oc1ccc(-c2csc(Nc3cccnc3)n2)cc1	-0.1%	–
O=c1c(CCc2ccccc2)nc2cnc(N3CCNCC3)nc2n1Cc1cccs1	19.3%	–
CCOC(=O)C(C)Oc1cccc2c(=O)n(CC(=O)N3CCc4ccccc43)ccc12 (stereo not drawn)	40.3%	–
Cc1cc(C)c2c(n1)nn1c(N3CCOCC3)cc(C)nc21	18.9%	–
C[C@@H]1O[C@@H](O[C@@H]2[C@@H](O)[C@H](OCCc3ccc(O)c(O)c3)O[C@H](CO[C@@H]3O[C@H](CO)[C@@H](O)[C@H](O)[C@H]3O)[C@H]2OC(=O)/C=C/c2ccc(O)c(O)c2)[C@H](O)[C@H](O)[C@H]1O	5.1%	–
CC(=O)Oc1ccccc1C(=O)Nc1ncc([N+](=O)[O-])s1	0.6%	–
CC(=O)CC(C)C	-8.5%	–
CCN(CC)CCN1C(=O)C(=O)/C(=C(/O)c2ccccc2)C1c1ccccc1F (stereo not drawn)	6.1%	–
CCc1ccc(CCC(=O)Nc2ccc(S(N)(=O)=O)cc2)o1	-6.1%	–
CCOc1ccccc1N=C1NC(=O)CS1	-6%	–
COc1ccccc1NC(=O)C1=C(C)NC2=C(C(=O)CCC2)C1c1ccc(C)o1 (stereo not drawn)	0.5%	–
FC(F)(F)c1cc(-c2ccco2)nc(N2CCOCC2)n1	4%	–
Cc1cccc(OCC(O)Cn2c(=N)n(CCN3CCOCC3)c3ccccc32)c1 (stereo not drawn)	16%	–
CCC(C)(C(=O)NC1CCCC1)N(C(=O)CNC(C)=O)c1ccc(C)cc1 (stereo not drawn)	-10.2%	–
COc1ccccc1-c1nc(NCc2cccs2)c2ccccc2n1	–	2.51 µM (active)
CCNC(=S)NCC	-11.9%	–
Cc1cccc(C(=O)O)c1[N+](=O)[O-]	11.9%	–
COc1cc(Br)cc(/C=N/c2ncn[nH]2)c1O	–	1.58 µM (active)
NC[C@@H]1O[C@H](O[C@@H]2[C@H](O[C@@H]3O[C@H](CO)[C@@H](COC[C@H]4O[C@@H](CN)[C@@H](O)[C@@H](O)[C@@H]4N)[C@@H]3O)[C@@H](O)[C@@H](N)C[C@H]2N)[C@@H](N)[C@H](O)[C@@H]1O	-1.7% [at 25.6 µM]	–
Cc1nn2c(c1-c1ccccc1)N=C(c1ccco1)CC2c1ccccc1 (stereo not drawn)	–	10 µM (active)
COc1ccccc1-c1nc(NCCNC(C)=O)c2ccccc2n1	-3.8%	–
O=C(c1ccc2c(c1)N(Cc1ccc(F)cc1)C(=O)CS2)N1CCOCC1	-5.7%	–

SMILES	activity change, negative = inhibition	Potency
Cn1c(=O)c(CCc2ccccc2)nc2cnc(Nc3ccccc3)nc21	102%	–
c1ccc(CSc2nnc(-c3ccco3)n2Cc2ccccc2)cc1	6.8%	–
COc1ccccc1CNc1nc(-c2c(C)noc2C)nc2ccccc12	91.2%	–
O=C(C(Cc1ccccc1)n1cccc1)N1CCN(C2CCCCC2)CC1 (stereo not drawn)	-11.5%	–
O=c1c2ccccc2oc2nc(C3CCCCC3)n(Cc3ccco3)c(=O)c12	-13.1%	–
CCCCCCN(C(=O)CCCCCN1C(=O)NC(c2ccc(C(F)(F)F)cc2)C(C(=O)OCc2ccccc2)=C1C)C(C(=O)NCCCC)c1ccc(OCC(=O)OC)c(C(=O)OC)c1 (stereo not drawn)	72.4%	–
Cn1c(-c2ccco2)nc2cc3ccccc3cc21	97.4%	–
O=C1C(=O)N(CCN2CCOCC2)C(c2ccccn2)/C1=C(/O)c1ccc(Cl)cc1 (stereo not drawn)	64.6%	–
Cc1ccc(Cn2c(NC(=O)c3ccco3)nc3ccccc32)cc1	14.6%	–
CN(C(=O)COc1ccccc1)c1nnc(-c2ccncc2)s1	-17.9%	–
Cc1cc(C)cc(N)c1	11.7%	–
CC(C)OCCCNc1nc2c(c(=O)n(Cc3ccccc3F)c(=O)n2C)n1C	8.7%	–
COC(=O)[C@@]1(C)C=C[C@@H](Cc2ccccc2)N1C(C)=O	-6.5%	–
CC(C)n1c(SCC(=O)Nc2ccccc2N2CCCCC2)nc2c1c(=O)n(C)c(=O)n2C	5%	–
CO[C@@H]1/C=C\O[C@]2(C)Oc3c(C)c(O)c4c(O)c(c(CN(C)C)c(O)c4c3C2=O)NC(=O)/C(C)=C\C=C[C@@H](C)[C@@H](O)[C@H](C)[C@@H](O)[C@H](C)[C@H](OC(C)=O)[C@@H]1C	3.4% [at 11.4 µM]	–
O=C1c2ccccc2C(O)N1Cc1ccccc1 (stereo not drawn)	2.9%	–
COc1ccc(OC)c(Nc2nc(-c3ccc(O)c(O)c3)cs2)c1	–	20 µM (active)
CC(Cc1ccccc1)C(=O)N(C)Cc1ccccc1 (stereo not drawn)	-18.4%	–
C[C@]1(C(=O)NCCc2c[nH]c3ccccc23)C=C[C@@H](Cc2ccccc2)N1C(=O)c1ccccc1	78.2%	–
Cc1ccccc1C(=O)O	1%	–
CCc1c(C)nc(N)n2c(SCC(=O)N3CCN(c4ccccc4)CC3)nnc12	1.5%	–
Brc1ccc(OCCn2ccnc2)cc1	-24.1%	–

SMILES	activity change, negative = inhibition	Potency
O=C(O)/C(=C/c1c(C(=O)O)[nH]c2cc(Cl)cc(Cl)c12)c1ccccc1	-6.4%	–
COC(=O)C1(Cc2ccccc2)C=C2C(=C(C)C(=O)C2C)CN1 (stereo not drawn)	21.1%	–
CCOC(=O)c1ccn(-c2nc(-c3ccco3)cc(C(F)(F)F)n2)n1	-22.9%	–
Cc1nc(C)c(C(=O)Nc2cccc(C)c2C)o1	–	15.8 µM (active)
Cc1cccc(NC(=O)C2CCN(S(=O)(=O)c3cccc4cccnc34)CC2)c1	1.5%	–
COc1ccc(N2C(=O)c3cccc4cccc(c34)C2=O)nn1	9.7%	–
CCn1c(=N)c(C(=O)NCCCOC)cc2c(=O)n3cccc(C)c3nc21	-2.4%	–
O=c1cc(-c2ccc(O)c(O)c2)oc2cccc(O)c12	–	39.8 µM (active)
CC[N+](C)(CC)CCC[n+]1c(-c2ccccc2)c2cc(N)ccc2c2ccc(N)cc21	–	1.58 µM (active)
C=C(C)C1CC=C(C)C(O)C1 (stereo not drawn)	3.7%	–
CCOc1ccccc1C(=O)NCc1ccco1	20.9%	–
COC(=O)[C@@]1(Cc2ccc(F)cc2)[C@@H]2[C@@H](CC(=O)[C@H]2CC(=O)C(=O)N2CCCC2)CN1C(=O)c1ccccc1	-4.8%	–
Cc1ccc2nc(-c3ccccc3)cc(C(=O)O)c2c1	1.3%	–
COC(=O)C1(C)C=CC2(CCCCC2)N1C(C)=O (stereo not drawn)	-2.6%	–
COc1cccc(-c2nc3cc(C)ccc3o2)c1	-7.9%	–
CN(C(=O)COc1nnc(-c2cccs2)c(-c2cccs2)n1)c1ccccc1	–	25.1 µM (active)
COc1ccccc1-c1nc(N2CCN(C)CC2)c2ccccc2n1	-25.5%	–
c1ccc2sc(SCCSc3nc4ccccc4s3)nc2c1	-3.1% [at 11.4 µM]	–
O=c1c(-c2cccs2)nc2cnc(Oc3ccccc3)nc2n1-c1ccccc1	47.6%	–
CCCn1c(SCC(N)=O)nnc1C(C)C	2.8%	–
